Among the data in PubChem BioAssay (NCATS) are activation values, retold here.

Where “and” joins values, the source holds several entries; their conditions need not be identical. Identical values can stand only once. Records with an inconclusive call do not appear. Calls of active or inactive are those of the source. Calls follow the shape of the dose curve; as a rule, active = well fitted activation curve with a large enough effect; inconclusive = small, poorly fitted or top-dose-only effect; inactive = no such curve, though single readings can be large or run the other way.

For this experiment, the target named is Cellular tumor antigen p53 (Homo sapiens) (UniProt P04637). Put plainly: Primary qHTS for small molecule compounds that upregulate eGFP-tagged delta133p53alpha (in N-terminal) cells. (AID 2060322).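 Also: cells pre-induced with doxycycline then dosed without doxycycline; series mostly up to about 56 µM; 0% = DMSO vehicle and 100% = reference activator; nearly all actives have a fitted effect of over 75% in size.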 The note with it: NCI-H358 eGFP-delta133p53alpha fluorescence, 24 h; activation: active compounds read high. In short, it runs like this: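 NCI-H358 cells pre-induced 24 h with 10 ng/ml doxycycline for eGFP-delta133p53alpha, plated dox-free and exposed 24 h at 37C to titrated compounds. Fixed, Hoechst-stained; gated GFP peak intensity by laser scanning cytometry, normalized to DMSO (0%) and 57.5 uM 5-azacytidine (100%).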
Sequence of Cellular tumor antigen p53 (Homo sapiens) (P04637 whole entry, looked up): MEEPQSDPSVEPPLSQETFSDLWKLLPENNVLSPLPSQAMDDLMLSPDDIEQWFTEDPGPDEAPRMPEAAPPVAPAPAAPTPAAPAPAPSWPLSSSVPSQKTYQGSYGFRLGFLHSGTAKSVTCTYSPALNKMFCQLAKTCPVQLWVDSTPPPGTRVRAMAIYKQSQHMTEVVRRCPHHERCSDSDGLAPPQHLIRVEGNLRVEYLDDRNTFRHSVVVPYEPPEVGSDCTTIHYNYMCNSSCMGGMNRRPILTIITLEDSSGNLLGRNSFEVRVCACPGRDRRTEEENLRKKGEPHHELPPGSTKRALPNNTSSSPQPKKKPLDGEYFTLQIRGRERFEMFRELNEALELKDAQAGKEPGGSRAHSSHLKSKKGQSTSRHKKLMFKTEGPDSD
(In general: In qHTS, concentration-response curves come from the screen itself.)
As for `Cc1cc(C(C)(C)C)cc(C)c1CC1=NCCN1`, the activation is 4.18% (inactive) and 6.06% (inactive) and -36% (inactive).

Turning to `COc1ccc(CCN(C)CCCC(C#N)(c2ccc(OC)c(OC)c2)C(C)C)cc1OC` (stereo unspecified), the activation is -12.4% (inactive) and 7.69% (inactive).

`Cc1cc(C)c(/C=C2\C(=O)Nc3ccccc32)[nH]1`: the activation was -35.1% (inactive).

With `Cc1cc(Cl)ccc1OCCCC(=O)NO`, the activation is 35.3% (inactive) and -37.1% (inactive) and -6.7% (inactive).

Take `NCCc1ccc(O)c(O)c1`: the activation was -4.36% (inactive) and 11.8% (inactive).

Turning to `Clc1ccc(C(c2ccc(Cl)cc2)n2cc[n+](CC(OCc3ccc(Cl)cc3Cl)c3ccc(Cl)cc3Cl)c2)cc1` (stereo unspecified), the activation is 29.4% (inactive).

For `O=C1CCC(N2C(=O)c3ccccc3C2=O)C(=O)N1` (stereo unspecified), the activation is -0.565% (inactive) and -9.78% (inactive) and -7.37% (inactive).

Turning to `CC(C)Cc1ccc(C(C)C(=O)O)cc1` (stereo unspecified), the activation was 17.5% (inactive) and 9.01% (inactive).

As for `NC(N)=NC(=O)c1nc(Cl)c(N)nc1N`, the activation is 11.3% (inactive) and -28.8% (inactive) and -10.6% (inactive).

Regarding `CN1CCC(=C2c3ccccc3CC(=O)c3sccc32)CC1`, the activation was 59.8% (inactive) and 8.47% (inactive) and -42.7% (inactive).

As to `OC(CCN1CCCCC1)(c1ccccc1)C1CC2C=CC1C2` (stereo unspecified), the activation was -27.6% (inactive) and 6.19% (inactive) and -26.9% (inactive).

With `Oc1ccc(/C=C/c2cc(O)cc(O)c2)cc1`, the activation is 1.67% (inactive) and -36.3% (inactive).

As to `COc1cc(SC)ccc1C(=O)N1CCC(Cc2ccccc2)CC1`, the activation is 14.6% (inactive).

In the case of `CS(=O)(=O)Nc1ccc([N+](=O)[O-])cc1Oc1ccccc1`, the activation is -3.95% (inactive) and 5.46% (inactive) and -33.6% (inactive).

Take `Nc1nc(N)c(N=O)c(OCC2CCCCC2)n1`: the activation was -20.9% (inactive).

As to `Nc1nc2c(ncn2COCCO)c(=O)[nH]1`, the activation was 6.69% (inactive) and 13.1% (inactive).

Turning to `O=C(c1ccc(OCCN2CCCCC2)cc1)c1c(-c2ccc(O)cc2)sc2cc(O)ccc12`, the activation is 20.9% (inactive) and -56% (inactive).

Consider `C[C@H]1O[C@@H](n2cc(F)c(=O)[nH]c2=O)[C@H](O)[C@@H]1O`, for which the activation was 2.35% (inactive).

Consider `Nc1c2c(nc3ccccc13)CCCC2`, for which the activation was -15.6% (inactive) and 9.21% (inactive) and -7.03% (inactive).

With `NC12CC3CC(CC(C3)C1)C2`, the activation is 1.69% (inactive) and 3.9% (inactive).

Turning to `Cc1cccc(-c2[nH]c(C(C)(C)C)nc2-c2ccc3nccnc3c2)n1`, the activation is -6.37% (inactive) and 25.5% (inactive).

With `CC1COc2c(N3CCN(C)CC3)c(F)cc3c(=O)c(C(=O)O)cn1c23` (stereo unspecified), the activation is 11.7% (inactive) and -7% (inactive) and 13.8% (inactive).

Turning to `CCN1CCCC1CNC(=O)c1cc(S(=O)(=O)CC)c(N)cc1OC` (stereo unspecified), the activation is -0.505% (inactive) and -9.21% (inactive) and -28.2% (inactive).

Turning to `Cc1ccc(N(CC2=NCCN2)c2cccc(O)c2)cc1`, the activation was -15.3% (inactive) and 15.9% (inactive).

Regarding `CCn1cc(C(=O)O)c(=O)c2cc(F)c(N3CCNC(C)C3)c(F)c21` (stereo unspecified), the activation is -0.837% (inactive) and 16.4% (inactive) and -15.6% (inactive).

As for `CC(C[N+](C)(C)C)OC(N)=O` (stereo unspecified), the activation is -5.86% (inactive) and -4.18% (inactive) and -40.2% (inactive).

For the compound `CC(C)(Oc1ccc(C2CC2(Cl)Cl)cc1)C(=O)O` (stereo unspecified), the activation was -8.47% (inactive) and 20.1% (inactive) and -16.4% (inactive).

`NC(=O)c1ncn([C@@H]2O[C@H](CO)[C@@H](O)[C@H]2O)n1`: the activation is 6.69% (inactive) and -41.3% (inactive).

Take `CN(C)CCC=C1c2ccccc2C=Cc2ccccc21`: the activation was 5.02% (inactive) and 17.3% (inactive).

`CN1CCC(=C2c3ccccc3C=Cc3ccccc32)CC1`: the activation was -15.3% (inactive) and 19.5% (inactive) and -34.1% (inactive).

`CC(C)c1ccc2c(c1)c(SC(C)(C)C)c(CC(C)(C)C(=O)O)n2Cc1ccc(Cl)cc1`: the activation was 10.9% (inactive) and -49% (inactive).
